# Values joined by “and” are separate entries in the source; they are usually repeats but may differ in a detail not shown here. Equal entries are not always repeated. Records with an inconclusive call do not appear. Entries that show only a call come without a potency. Some structures have more than one record in an assay (separate samples or runs), and their calls can disagree. Active and inactive are the calls of the source. Unless noted, calls come from the whole dose curve; as a rule, active = well fitted curve in the direction sought with a large enough effect; inconclusive = small, poorly fitted or top-dose-only effect, or another doubt; inactive = no such curve, though single readings can be large; an effect the other way counts as inactive or inconclusive.
# Columns and labels:
# [1] = S16 Schwann cell PMP22 intronic element beta-lactamase assay (AID 624044; calls by dose curve; note: nearly all actives have a fitted effect of over 15% in size; note: potency is the fitted concentration of half-maximal effect)
# Method in brief: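 Rat S16 Schwann cells with beta-Lac driven by a PMP22 intronic element, compound-treated 24 h at 37 °C. LiveBLAzer FRET B/G read: 460 nm normalized to potassium clavulanate vs DMSO; 535 nm FRET as viability; concentration-effect curves classified.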
# [2] = qHTS Assay for Identification of Small Molecule Agonists for NFkB Signaling Pathway. (AID 624478);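 note: compounds tested together with TNF alpha at its EC50 of 10 pM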
# Method in brief: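 ME-180 cervical carcinoma, stable NFkB-RE beta-lactamase reporter; 1000 cells/well, overnight attachment; cpd + TNF alpha 10 pM final, 5 h 37 C; LiveBLAzer 2 h RT; FRET 460/530 nm, ex 405 nm.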
# [3] = qHTS Assay for Identification of Small Molecule Antagonists for NFkB Signaling Pathway. (AID 624479; calls by dose curve;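 note: pathway stimulated with TNF alpha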; note: potency is the fitted concentration of half-maximal effect)
# [4] = molecular target: Glutaminase kidney isoform, mitochondrial (Homo sapiens) (UniProt O94925); experiment: qHTS for Inhibitors of Glutaminase (GLS): LOPAC Validation (AID 624146);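 note: glutamate product detected by oxidase and peroxidase coupled Amplex red fluorescence gain; nearly all actives have a fitted effect of over 60% in size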
# Chain of Glutaminase kidney isoform, mitochondrial (Homo sapiens) (O94925 whole entry, looked up, canonical isoform): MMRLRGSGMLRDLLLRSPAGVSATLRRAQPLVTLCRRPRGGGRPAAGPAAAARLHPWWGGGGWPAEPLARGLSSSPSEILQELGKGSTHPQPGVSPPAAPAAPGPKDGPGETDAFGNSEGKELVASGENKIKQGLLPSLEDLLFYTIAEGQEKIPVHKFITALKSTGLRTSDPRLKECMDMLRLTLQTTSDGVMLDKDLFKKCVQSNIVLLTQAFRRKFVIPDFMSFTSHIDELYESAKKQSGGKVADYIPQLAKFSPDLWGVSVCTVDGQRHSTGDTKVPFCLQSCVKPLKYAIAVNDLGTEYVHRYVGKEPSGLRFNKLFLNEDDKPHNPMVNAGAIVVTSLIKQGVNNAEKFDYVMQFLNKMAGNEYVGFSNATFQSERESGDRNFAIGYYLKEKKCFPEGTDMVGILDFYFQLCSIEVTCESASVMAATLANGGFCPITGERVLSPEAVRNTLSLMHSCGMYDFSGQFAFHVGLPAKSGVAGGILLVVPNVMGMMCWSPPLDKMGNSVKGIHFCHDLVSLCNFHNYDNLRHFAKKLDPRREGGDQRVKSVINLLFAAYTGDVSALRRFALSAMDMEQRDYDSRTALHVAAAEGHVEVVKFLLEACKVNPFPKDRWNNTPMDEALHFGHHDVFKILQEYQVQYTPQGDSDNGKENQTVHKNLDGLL
# Method in brief: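 Read-out is an Amplex red fluorescence increase coupled through glutamate oxidase and HRP, measured before and after 30 min room-temperature incubation. hKGA is in 45 mM KH2PO4 (pH 8.2) with 0.02% Tween-20; glutamine added as 1mM solution.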
# [5] = qHTS of Trypanosoma Brucei Inhibitors: LOPAC Validation (AID 624147)
# Method in brief: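 Quantitative HTS: titrated library compounds versus trypanosomal pyruvate kinase in TEA buffer (pH 7.2) containing KCl, MgCl2, BSA and Tween-20. Reactions were initiated with ADP, 130 uM final. Kinase-Glo Plus luminescence was read after 45 min at RT.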
# [6] = molecular target: Glucagon-like peptide 1 receptor (Homo sapiens) (UniProt P43220); experiment: qHTS of GLP-1 Receptor Agonists: LOPAC Validation (AID 624148);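 note: luminescence from a luciferase reporter switched on by cAMP; higher luminescence signal means agonism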
# Chain of Glucagon-like peptide 1 receptor (Homo sapiens) (P43220 whole entry, looked up): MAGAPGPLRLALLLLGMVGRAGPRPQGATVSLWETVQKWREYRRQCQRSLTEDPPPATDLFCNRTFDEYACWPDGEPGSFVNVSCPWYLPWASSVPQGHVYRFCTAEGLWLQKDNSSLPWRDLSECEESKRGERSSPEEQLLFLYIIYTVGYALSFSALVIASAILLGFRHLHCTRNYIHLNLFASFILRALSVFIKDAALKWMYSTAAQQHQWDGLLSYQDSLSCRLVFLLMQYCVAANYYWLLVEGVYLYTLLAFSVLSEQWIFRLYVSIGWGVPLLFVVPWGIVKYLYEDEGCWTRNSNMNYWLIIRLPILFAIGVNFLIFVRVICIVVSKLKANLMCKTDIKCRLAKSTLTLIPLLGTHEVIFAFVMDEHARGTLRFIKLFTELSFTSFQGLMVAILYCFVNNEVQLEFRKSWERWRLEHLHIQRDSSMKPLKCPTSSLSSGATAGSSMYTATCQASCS
# Method in brief: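 Agonism scored as increased luciferase luminescence driven by cAMP in HEK293 clones carrying GLP-1R. Cells settled 12 hours, received compound for 4-6 hr at 37 deg C, 5% CO2, and were read after 12 min detection reagent at RT.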
# [7] = qHTS of Nrf2 Activators: LOPAC Validation (AID 624149)
# Method in brief: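 Luminescence read-out of ARE-luciferase activation: AREc32_Fluc cells treated with compounds for 24 hr at 37 deg C, then lysed with Steady-Glo for 30 min at room temperature before reading.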
# [8] = HTS Assay for Allosteric Antagonists of the Human D2 Dopamine Receptor: Hit Validation in HTRF (AID 624455);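 note: stable D1 dopamine receptor cell line scored for blocking the D1 response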
# Method in brief: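 First, antagonism was screened by calcium flux in a force-coupled, inducible Hek293 Trex D2 line challenged with EC80 dopamine. Hits then went into an HTRF assay in cells stably expressing D1, testing inhibition of the D1 response.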
# [9] = qHTS assay for small molecule agonists of the antioxidant response element (ARE) signaling pathway (AID 651741; active = well fitted activation curve with a large enough effect in the signal ratio; the % refers to the signal ratio; note: potency is the fitted concentration of half-maximal effect)
# Method in brief: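 Quantitative HTS in HepG2 cells stably expressing an ARE-beta-lactamase reporter; 16 h compound exposure at 37 C, followed by 2 h room-temperature incubation with LiveBLAzer B/G FRET substrate and fluorescence measurement.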
# [10] = qHTS assay for small molecule activators of the nuclear factor-kappa B (NF-kB) signaling pathway (AID 651749; active = well fitted activation curve with a large enough effect in the signal ratio; the % refers to the signal ratio); details: NF-kB-bla ME-180 cells, beta-lactamase FRET ratio, 16 h; stronger effect = higher value
# Method in brief: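 Readout: beta-lactamase reporter driven by an NF-kB response element, detected fluorescently as loss of FRET. Cells were the ME-180 line, treated 16 hr at 37C with pin-transferred compound.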
# [11] = molecular target: Tumor necrosis factor (Homo sapiens) (UniProt P01375); experiment: qHTS assay to identify small molecules that stimulate Tumor Necrosis Factor-alpha (TNF-alpha) secretion (AID 651757; active = well fitted curve in the direction sought with a large enough effect in the signal ratio; the % refers to the signal ratio)
# Chain of Tumor necrosis factor (Homo sapiens) (P01375 whole entry, looked up): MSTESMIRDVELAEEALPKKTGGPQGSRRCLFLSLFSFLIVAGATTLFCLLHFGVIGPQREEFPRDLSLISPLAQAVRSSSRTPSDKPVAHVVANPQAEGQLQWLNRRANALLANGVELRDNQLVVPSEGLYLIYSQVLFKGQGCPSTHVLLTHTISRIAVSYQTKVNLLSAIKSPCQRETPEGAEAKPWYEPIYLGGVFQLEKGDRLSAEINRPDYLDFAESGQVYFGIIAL
# Method in brief: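 Read-out is HTRF, a TR-FRET sandwich of cryptate- and XL665-labeled anti-TNF-alpha antibodies detecting cytokine secreted by THP-1 cells. Cells had been incubated with test compounds at 37 C for 17 hrs beforehand.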
# [12] = Cytotoxicity counterscreen for NFkB agonists and antagonists (AID 624476);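 note: cells exposed to compound for 48 hours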; note: potency is the fitted concentration of half-maximal effect
# [13] = Cell Proliferation Assay against the TMD8 Cell Line (AID 651645); details: TMD8 DLBCL cell line proliferation/viability; at 46.1 µM (top of the series) unless noted;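 note: cells exposed to compound for 48 h before reading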
# Method in brief: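 Viability by CellTiter-Glo after 48 h compound exposure of 500 log-phase TMD8 cells per well (RPMI, 5% FBS). Percent activity scaled between DMSO (100%) and 9.2 uM final bortezomib (0%).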
# [14] = Cell Proliferation Assay against the HBL1 Cell Line (AID 651646); details: HBL1 DLBCL cells; at 46.1 µM (top of the series) unless noted;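 note: cells exposed to compound for 48 h before reading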
# Method in brief: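 Luminescent ATP read-out (CellTiter-Glo) after 48 h compound exposure of HBL1 cells at 37 °C; percent activity was scaled between DMSO as 100% and 9.2 uM bortezomib (final) as 0%.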
# [15] = Cell Proliferation Assay against the TMD8 Cell Line (Caspase readout at 16 hrs) (AID 651712); note: potency is the fitted concentration of half-maximal effect
# Method in brief: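 Apoptotic response of TMD8 cells was judged from caspase 3/7 activation following a 16 hour compound incubation at 37 °C. Luminescent signal was converted to percent activity, with DMSO set as 0% and 9.2 uM final bortezomib as 100%.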
# [16] = Cell Proliferation Assay against the TMD8 Cell Line (Caspase readout at 8 hrs) (AID 651713); note: potency is the fitted concentration of half-maximal effect
# Method in brief: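 Seed log-phase TMD8 cells, add compound by pin tool, incubate 8 h at 37C under 5% CO2, equilibrate to room temperature, add Caspase-Glo, wait 15 min, read luminescence; percent activity uses DMSO and 9.2 uM bortezomib controls.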
compound,measurement,setting,value
O=C1Nc2ccc(Cl)cc2C(C#CC2CC2)(C(F)(F)F)O1 (stereo not given),Potency,[1],inactive
same,outcome,[2],inactive
same,Potency,[3],30.6 µM (active)
CC(=O)O[C@]1(C(C)=O)CC[C@H]2[C@@H]3C=C(Cl)C4=CC(=O)[C@@H]5C[C@@H]5[C@]4(C)[C@H]3CC[C@@]21C,Potency,[4],inactive
same,outcome,[5],inactive
same,outcome,[6],inactive
same,outcome,[7],inactive
same,outcome,[8],inactive
same,Potency,[9],54.5 µM (active) and 42.2 µM (active)
same,activation,[10],-2.59% (inactive) and -0.559% (inactive)
same,outcome,[11],inactive
Clc1ccc(C(c2ccc(Cl)cc2)n2cc[n+](CC(OCc3ccc(Cl)cc3Cl)c3ccc(Cl)cc3Cl)c2)cc1 (stereo not given),Potency,[4],inactive
same,outcome,[5],inactive
same,outcome,[6],inactive
same,outcome,[7],inactive
same,outcome,[8],inactive
O=C(CCCCCCC(=O)Nc1ccccc1)NO,Potency,[1],2.24 µM (active)
same,Potency,[12],38.2 µM (active)
same,outcome,[2],inactive
same,Potency,[3],inactive
same,viability (% of control),[13],2.92% [at 92.2 µM]
same,"viability, percent of control",[14],3.42% [at 92.2 µM]
same,Potency,[15],0.429 µM (active)
same,Potency,[16],inactive
COc1cccc(-c2cc(=O)c3ccccc3o2)c1N,Potency,[4],inactive
same,outcome,[5],inactive
same,outcome,[6],inactive
same,outcome,[7],inactive
same,outcome,[8],inactive
Clc1ccc(COC(Cn2ccnc2)c2ccc(Cl)cc2Cl)cc1 (stereo not given),Potency,[1],inactive
O=C(O)c1c(Cl)c(Cl)c(Cl)c(Cl)c1-c1c2cc(I)c(=O)c(I)c-2oc2c(I)c(O)c(I)cc12,Potency,[1],inactive
NCCS,Potency,[4],inactive
same,outcome,[5],inactive
same,outcome,[6],inactive
same,outcome,[7],inactive
same,outcome,[8],inactive
CC(=O)Nc1ccc([C@H](C)C(=O)Nc2ncc(C(C)C)s2)cc1,Potency,[12],0.935 µM (active)
same,outcome,[2],inactive
same,Potency,[3],0.335 µM (active)
same,viability (% of control),[13],-0.0002%
same,"viability, percent of control",[14],33.5%
CC(C)[C@H](CO)Nc1nc(Nc2ccc(C(=O)O)c(Cl)c2)c2ncn(C(C)C)c2n1,Potency,[12],inactive
same,outcome,[2],inactive
same,Potency,[3],inactive
same,viability (% of control),[13],83.7%
same,"viability, percent of control",[14],129%
same,Potency,[15],inactive
same,Potency,[16],inactive
CCN(CC)C(=O)c1ccc(O)c(OC)c1,outcome,[5],inactive
same,outcome,[6],inactive
same,outcome,[7],inactive
same,outcome,[8],inactive
NC(N)=Nc1nc(CSCC/C(N)=N/S(N)(=O)=O)cs1,outcome,[5],inactive
same,outcome,[6],inactive
same,outcome,[7],inactive
same,outcome,[8],inactive
O=C1NC(=O)C(c2ccccc2)(c2ccccc2)N1,Potency,[4],inactive
same,outcome,[5],inactive
same,outcome,[6],inactive
same,outcome,[7],inactive
same,outcome,[8],inactive
same,Potency,[9],34.4 µM (active) and inactive
same,outcome,[11],inactive
CC(C)(C)c1ccc(C(O)CCCN2CCC(C(O)(c3ccccc3)c3ccccc3)CC2)cc1 (stereo not given),Potency,[4],inactive
same,outcome,[5],inactive
same,outcome,[6],inactive
same,outcome,[8],inactive
CC(C)NCC(O)COc1cccc2[nH]ccc12 (stereo not given),Potency,[4],inactive
same,outcome,[5],inactive
same,outcome,[6],inactive
same,outcome,[8],inactive
COc1ccc(Cc2nccc3cc(OC)c(OC)cc23)cc1OC,Potency,[4],inactive
same,outcome,[5],inactive
same,outcome,[7],inactive
same,outcome,[8],inactive
COc1cccc2c1CCCC2CCCN1CCN(C2CCCCC2)CC1 (stereo not given),Potency,[12],inactive
same,outcome,[2],inactive
same,Potency,[3],inactive
same,viability (% of control),[13],1.09%
same,"viability, percent of control",[14],28.8%
same,Potency,[15],23.5 µM (active)
same,Potency,[16],29.6 µM (active)
O=C(O)CCc1nc(-c2ccccc2)c(-c2ccccc2)o1,Potency,[4],inactive
same,outcome,[5],inactive
same,outcome,[6],inactive
same,outcome,[8],inactive
COc1ncc(-c2ccc3nccc(-c4ccnnc4)c3c2)cc1NS(=O)(=O)c1ccc(F)cc1F,Potency,[12],1.05 µM (active)
same,outcome,[2],inactive
same,Potency,[3],11.9 µM (active)
same,viability (% of control),[13],1.53%
same,"viability, percent of control",[14],4.41%
same,Potency,[15],inactive
CC(C)OC(=O)C(C)(C)Oc1ccc(C(=O)c2ccc(Cl)cc2)cc1,Potency,[4],inactive
same,outcome,[6],inactive
same,outcome,[7],inactive
same,outcome,[8],inactive
same,activation,[10],-1.6% (inactive)
CN(C)C1CCN(C(=O)c2ccc(NC(=O)Nc3nc(N4CCOCC4)nc(N4CCOCC4)n3)cc2)CC1,Potency,[12],0.0743 µM (active)
same,outcome,[2],inactive
same,Potency,[3],inactive
same,viability (% of control),[13],2.35%
same,"viability, percent of control",[14],26.9%
same,Potency,[15],6.62 µM (active)
CC/C(=C(\c1ccccc1)c1ccc(OCCN(C)C)cc1)c1ccccc1,Potency,[4],inactive
same,outcome,[5],inactive
same,outcome,[6],inactive
same,outcome,[7],inactive
same,outcome,[8],inactive
same,outcome,[11],inactive
CCn1cc(C(=O)O)c(=O)c2ccc(C)nc21,Potency,[4],inactive
same,outcome,[5],inactive
same,outcome,[6],inactive
same,outcome,[8],inactive
same,Potency,[9],inactive
same,activation,[10],-0.653% (inactive) and -1.68% (inactive)

# From PubChem BioAssay (NCATS)
